Each structure is given as a SMILES string. Hit rate of the full screen: of about 350,000 compounds, about 1,600 (0.46%) were called active. The sample as a whole holds a higher share of actives than the screen did. Values without a mark were called inactive.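 The calls were made as follows: active = activation of at least 50%, plus an integration ratio under a set limit after plate pattern correction; inactive = the rest.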

The assay deals with CRF-binding protein / CRF receptor 2 complex (human). The assay can be described thus: activators of CRF-R2 with CRF-BP – cell-based, HEK293, calcium dye fluorescence, uHTS, primary screen (AID 588473).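 Also: plate controls were neutral control wells without compound for no effect and CRF at EC100 for full effect.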 The settings on record: calcium dye fluorescence (FLIPR), at 13.2 µM, hits give high values, percent of saturating CRF peptide response.
`Clc1ccc2c(c1)C1=C(C(c3ccncc3)O2)C(c2ccc(Br)cc2)n2ncnc2N1` (stereo unspecified): the activation was 0.45%. For `O=C(Nc1ccc2c(c1)OCCO2)C1CCCC1`, the activation is -0.49%.

For `O=C(NCCc1c[nH]c2ccccc12)C1CCN(Cc2ccc(Br)cc2)CC1`, the activation was 7.6%. As for `CCC(=O)c1cc(F)ccc1OCC(=O)Nc1ccc2c(c1)OCCO2`, the activation was 0.29%.

Regarding `O=[N+]([O-])c1cc(S(=O)(=O)NCCc2ccccn2)ccc1Cl`, the activation is 1.07%.

Turning to `O=C(N/N=C/c1cc(Br)c(O)c([N+](=O)[O-])c1)C(O)(c1ccccc1)c1ccccc1`, the activation is -0.94%.

Take `COC(=O)c1cc(NC(=O)c2nn(C)c(=O)c3ccccc23)cc(C(=O)OC)c1`: the activation is -0.23%.

On to `COc1ccc(C)cc1N(CC(=O)N1CCCC1)S(=O)(=O)c1ccccc1`, for which the activation is -0.01%.

As for `O=C(O)C1OC(C(=O)O)C2C1C(F)(F)C2(F)F` (stereo unspecified), the activation is 0.58%.

In the case of `CCNc1nc(Oc2ccc(C(=O)OC)cc2)nc(N2CCOCC2)n1`, the activation is 1.34%. Then `Cc1c(NC(=O)c2coc(=O)c(Br)c2)c(=O)n(-c2ccccc2)n1C`, with -1.21%. With `CCCS(=O)(=O)N1CCC(C(=O)NCCc2ccc(OC)c(OC)c2)CC1` the figure was -0.54%; with `COc1cc(OC)c(-n2cc(-c3ccc(Cl)cc3)[nH]c2=O)cc1Cl`, 180% (active); with `O=C(CCCN=C1NS(=O)(=O)c2ccccc21)OCC(=O)c1ccc(F)c(F)c1`, 62% (active). With `Cc1cccc(C(=O)N2CCN(S(=O)(=O)N3CCCCC3)CC2)c1` the figure was -0.46%. As for `C[n+]1ccc(/C=C/c2c[nH]c3ccccc23)cc1`, the activation was 61.1% (active). In the case of `CC(OC(=O)c1ccc(NC(=O)CC#N)cc1)C(=O)Nc1ccc(S(=O)(=O)N2CCCC2)cc1` (stereo unspecified), the activation was -0.83%. With `O=C(OCc1cn(-c2ccc(Cl)c(Cl)c2)nn1)c1ccccc1Cl` the figure was 5.3%; with `COc1ccc(/C=C(\C#N)C(=O)OCC(=O)N(C)C2CCS(=O)(=O)C2)cc1` (stereo unspecified), -0.47%. As to `CC(=O)NC12CC3CC(C1)CC(C(=O)N1CCN(S(=O)(=O)c4cccs4)CC1)(C3)C2`, the activation is -0.5%. Then `COC(=O)Cc1cc(=O)oc2c(C)c(O)ccc12`, with 2.46%; and `NS(=O)(=O)c1ccc(CNC(=S)NC(=O)c2ccco2)cc1`, with -6.68%; and `COC1=C/C(=C/c2c(N)n3nc(CC(=O)N4CCOCC4)sc3nc2=O)C=CC1=O`, with 9.37%. In the case of `O=C1/C(=C/c2ccc(F)cc2)SC(=S)N1NS(=O)(=O)c1ccccc1`, the activation is -2.42%. Take `CC(=O)OCC1(O)CC23CCC4c5ccoc5CCC4(C)C2CCC1C3` (stereo unspecified): the activation was 4.09%. With `COCCCNC(=S)N(CCN(C)C)Cc1cc2cc3c(cc2[nH]c1=O)OCCO3` the figure was 0.16%. `Cn1cccc1/C=C1\SC(=S)N(NC(=O)c2ccc(Cl)cc2)C1=O`: the activation was 0.66%. Then `CCOc1ccc(NC(=O)c2ccc(CSc3nnnn3C)cc2)cc1`, with 1.79%. For `COc1cc(SC#N)ccc1N=Cc1c(C)[nH]n(-c2ccc(C)cc2)c1=O`, the activation is -2.61%. With `CC1=C/C(=N\S(=O)(=O)c2ccccc2)C(C(C)C)=CC1=O` the figure was 81.3% (active); with `C=CCn1c(=O)c2ccccc2n2c(SCC(=O)N3CCCc4ccccc43)nnc12`, 75.3% (active); with `O=S(=O)(c1cccc(C(F)(F)F)c1)N1CCN(c2cnccn2)CC1`, -0.32%.

Regarding `Cc1cccn2c(=O)c(/C=C3\SC(=S)N(CC(C)C)C3=O)c(NCCCOC(C)C)nc12`, the activation was 83% (active). With `O=C1N[C@@H](c2ccccc2)COC(=O)[C@H](Cc2ccc(F)cc2)C/C=C\C[C@@H]1CC(=O)N(CCO)Cc1ccccc1` the figure was -2%; with `CN(CC(=O)Nc1ccccc1F)CC(=O)Nc1ccccc1Br`, -3.49%; with `CCOc1ccccc1NC(=S)NC(=O)CCc1ccccc1`, 0.36%. Take `Cc1csc(=O)n1CC(=O)OCC(=O)N(CC(C)C)c1c(N)n(Cc2ccccc2)c(=O)[nH]c1=O`: the activation is -0.29%. With `CCC1SC(CC)C(=O)N(CC(=O)NC2CCCCC2)C1=O` (stereo unspecified) the figure was -0.56%. With `CCCc1ccc(OCC(=O)NNC(=S)NC(=O)c2ccco2)cc1` the figure was 60.1% (active); with `CCCc1c(C(=O)N/N=C(\C)CCc2ccc(OC)cc2)nnn1-c1nonc1N`, -0.36%; with `Cc1ccc(-n2c(C)cc(C(=O)CSc3nnc4ccccn34)c2C)cc1`, -0.98%.

Turning to `Cc1noc(C)c1COc1ccc(C(=O)NCCOc2ccccc2)cc1`, the activation is 3.12%. Then `COc1ccc(/C=C2/SC(=O)N(CCCCCC(=O)Nc3ccccc3C(=O)O)C2=S)cc1`, with -2.58%; and `COc1ccc(CNC(=O)CN2CCC(n3nnc4cc(F)ccc43)CC2)cc1`, with 0.03%. Then `CCOC(=O)Cc1c(C)nc2c(C#N)c(C)nn2c1C`, with -2.38%.

Consider `Cc1cc(C)c(S(=O)(=O)NCC(c2ccc3c(c2)OCO3)N2CCOCC2)c(C)c1` (stereo unspecified), for which the activation is -1.15%.

On to `Oc1ccc(-c2nncn2-c2ccccc2)cc1`, for which the activation is 0.43%. As for `CCOc1ccc2nc(NCCNC(=O)C(C)(C)C)c(C)cc2c1`, the activation is 0.31%.

`CCn1cc(CN2CCN(CC(C)(C)C)C(CCO)C2)c2ccccc21` (stereo unspecified): the activation is 4.34%.

In the case of `Cc1ccc(-c2ccnc3[nH]n(-c4ccccc4)c(=O)c23)cc1`, the activation is 0.1%. Take `COc1cccc2cc(S(=O)(=O)c3ccc(C)cc3)/c(=N/NS(=O)(=O)c3ccc(C)cc3)oc12`: the activation is 2.38%. Then `O=C(N/N=C/c1sc(N2CCCCC2)nc1-c1cccs1)c1cccnc1`, with 62.8% (active); and `Cc1ccc(C(=O)N/N=C/c2sc(=O)n(Cc3cccc(C(=O)O)c3)c2Cl)cc1`, with 1.16%.

`CCCN1C2CCCC1CC(NC(=O)NC13CC4CC(CC(C4)C1)C3)C2` (stereo unspecified): the activation was 0.55%.

`Cc1ccc(NC(=O)COc2ccc(/C=N\NC(=O)c3cccnc3)cc2)cc1C`: the activation was 0.37%. `Cn1c(=O)c2c(nc(N3CCOCC3)n2CCNC2=NCCC2)n(C)c1=O`: the activation was -1.41%. As to `NS(=O)(=O)c1ccc(-c2ccc(/C=C3\SC(=O)NC3=O)o2)cc1`, the activation is -4.11%. Consider `Cc1cccc(N2CCN(C(=O)c3cnn4c(C(F)F)cc(-c5ccccc5)nc34)CC2)c1C`, for which the activation is -0.01%. Then `O=C(Nc1cccc(S(=O)(=O)NC2=NCCC2)c1)C1CCCCC1`, with 1.06%; and `COc1cccc(-c2nnc(NC(=O)c3ccc(S(=O)(=O)N(CC(C)C)CC(C)C)cc3)o2)c1`, with 98.1% (active). With `C=CCOc1cccc(C2C(C(=O)c3ccc(C)o3)=C(O)C(=O)N2CCN2CCOCC2)c1` (stereo unspecified) the figure was 0.15%. Consider `O=C1NC[C@@H](c2ccccc2)OC(=O)[C@H](Cc2ccc(F)cc2)CC/C=C/C[C@H]1CC(=O)N(CCO)Cc1ccccc1`, for which the activation is 54.7% (active).

Regarding `CCCCCCCCCCCCN1C(=O)CSC1c1cccnc1` (stereo unspecified), the activation is 1.06%.

For the compound `COc1ccc(N2CCN(C(CNS(=O)(=O)c3ccc(C)cc3)c3ccccc3)CC2)cc1` (stereo unspecified), the activation was -2.07%. As for `Cc1cc(NS(=O)(=O)c2ccc(NC(=O)c3cccc(OC(F)F)c3)cc2)nc(C)n1`, the activation was 73.2% (active). For the compound `O=C(N1CCOCC1)N1CCOCC1`, the activation was -0.16%. With `Cc1ccc(Cl)cc1N1CCN(C(=O)c2cccc3c(=O)c(C)c(-c4ccccc4)oc23)CC1`, the activation is 63.6% (active). With `CC(C)NS(=O)(=O)c1ccc(NC(=O)C2CCCCC2)cc1` the figure was 1.98%; with `Cc1ccc(N2C(=O)CC(Nc3cccc4ccccc34)C2=O)cc1` (stereo unspecified), 0.15%; with `COc1ccc(Cl)cc1-n1c(=S)sc2c(=O)n(-c3ccc(F)cc3)c(SCC(=O)O)nc21`, -1.84%. As for `N#C/C(=C\c1ccc(N2CCOCC2)o1)C(=O)N1CCOCC1`, the activation was 57.8% (active).

Take `CC(=O)Nc1ccc(C(=O)NNC(=O)CCCCC(=O)NNC(=O)c2ccc(NC(C)=O)cc2)cc1`: the activation was -1.83%. Regarding `CCCn1nc(NC(=O)C(C)C)c2cc3cc(OC)ccc3nc21`, the activation is -3.44%. As for `CCN(CC)c1ccc(NC(=O)C2CCC(CNc3c(N4CCCC4)c(=O)c3=O)CC2)c(C)c1` (stereo unspecified), the activation is -1.59%. Then `Cc1ccc(S(=O)(=O)/N=C2\C=C(NS(=O)(=O)c3ccc(C)cc3)C(=O)c3ccccc32)cc1`, with -2.69%; and `COc1ccc([N+](=O)[O-])cc1NC(=O)CC1SC(=Nc2cccc(C)c2C)N(/N=C(\C)c2ccc(C)cc2)C1=O` (stereo unspecified), with -0.05%; and `CCN1/C(=C\c2ccc3ccccc3[n+]2CC)Sc2cc(C)ccc21`, with 200% (active). Then `COc1cc(C)ccc1OCC(=O)OCC(=O)c1ccc[nH]1`, with 2.06%. With `Cc1ccc(C(=O)N/C(=C/c2ccco2)C(=O)NCCc2c[nH]c3ccccc23)cc1C` the figure was -0.5%; with `Cc1ccnc2nc(C(=O)OCC(=O)N(CC(C)C)CC(C)C)nn12`, 3.18%; with `CC(C)CC(O)C1CCN(C(=O)CCc2nnc(-c3ccc4c(c3)OCO4)o2)CC1` (stereo unspecified), -0.38%. Turning to `COc1ccccc1-c1nnc(-c2ccc(F)cc2)o1`, the activation was 0.06%. For the compound `CCCCNC(=O)c1ccccc1NC(=O)c1ccccc1N(C)S(C)(=O)=O`, the activation is -1.79%. Then `COc1ccccc1CNC(=O)c1cc(=O)c2ccccc2o1`, with -1.3%; and `CCCCCCc1cc2cc(-c3nnc(-c4ccccc4)o3)c(=O)oc2cc1O`, with 269% (active); and `COc1cccc(CNS(=O)(=O)c2ccc3c(c2)N(C(C)=O)CCS3)c1`, with 1.61%.

Turning to `O=C(O)c1ccc(NC(=O)C2CCCCC2)cc1`, the activation was 51.5% (active). With `CCOc1ccc2nc(C(=O)N3CCCC(C)C3)sc2c1` (stereo unspecified) the figure was 0.48%.

Regarding `Cc1onc(-c2ccccc2)c1C(=O)NNC(=S)NC(=O)c1ccc(F)cc1`, the activation was 181% (active). Regarding `CCc1ccc2oc(-c3ccc(N)cc3)nc2c1`, the activation was 0.69%.

Regarding `Cc1cccc(CN2CCN(Cc3cnn(-c4ccccc4F)c3)CC2CCO)n1` (stereo unspecified), the activation is -2.69%.
